# Reference: PubChem BioAssay (NCATS)
# Results filed as inconclusive are left out. Unmarked numbers belong to inactive results. Active and inactive are the calls of the source. Calls follow the shape of the full dose curve.
# Biological target: Peroxisome proliferator-activated receptor delta (Homo sapiens) (UniProt Q03181)
# Assay: qHTS assay for small molecule agonists of peroxisome proliferator-activated receptor delta signaling (AID 588534);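 also: 0% = DMSO basal wells and 100% = positive control agonist at 10 µM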
# Settings: HEK293T PPARdelta-UAS-bla, beta-lactamase ratio, 18 h; series mostly up to 76.7 µM; activation: at the top concentration
# Outline: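 EC50 and efficacy values derive from Hill fits of a concentration series in a beta-lactamase reporter cell assay. Exposure is 18 hrs at 37 C, with CCF4 fluorescence as the readout.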
# Sequence of Peroxisome proliferator-activated receptor delta (Homo sapiens) (Q03181 whole entry, looked up): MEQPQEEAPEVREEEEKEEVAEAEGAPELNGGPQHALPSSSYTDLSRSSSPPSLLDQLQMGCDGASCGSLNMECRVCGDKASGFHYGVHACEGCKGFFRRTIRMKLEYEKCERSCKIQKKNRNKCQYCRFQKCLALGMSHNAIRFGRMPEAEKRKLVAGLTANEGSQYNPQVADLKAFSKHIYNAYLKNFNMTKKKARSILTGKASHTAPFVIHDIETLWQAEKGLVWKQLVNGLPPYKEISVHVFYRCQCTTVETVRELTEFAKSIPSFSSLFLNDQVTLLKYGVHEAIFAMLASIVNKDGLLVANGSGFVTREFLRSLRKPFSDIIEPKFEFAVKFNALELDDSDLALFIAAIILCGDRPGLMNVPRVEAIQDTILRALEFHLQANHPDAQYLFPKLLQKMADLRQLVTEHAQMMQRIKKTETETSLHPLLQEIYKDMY
SMILES,activation [%],outcome
CCCCC(CC)COC(=O)/C=C\C(=O)OCC(CC)CCCC (stereo not given),3.59,
C=CCOC(=O)CC(C)C,-6.24,
CCSC(=O)N(CC(C)C)CC(C)C,5.27,
CC1=CC2C3CC(C=C3C)C2C1 (stereo not given),3.19,
Cc1ccc(N)c([N+](=O)[O-])c1,,inactive
Nc1cc([N+](=O)[O-])ccc1O,,inactive
ClC/C=C/CCl,8.49,
CS(=O)(=O)c1ccc(Cl)cc1,-3.46,
CC12CCC(CC1=O)C2(C)C (stereo not given),,inactive
O=C(O)c1cccc(C(=O)O)c1,2.56,
OCCOCCOCCOCCO,0.513,
Nc1nc(N)nc(-c2ccccc2)n1,-0.968,
S=C(NC1CCCCC1)NC1CCCCC1,-2.85,
ClCCl,1.34,
CN(C)CCOCCN(C)C,-1.52,
C/C(=C\C(C)CC(C)CC(C)C)C1CC(=O)OC1=O (stereo not given),-2.11,
O=Cc1ccc(Cl)cc1,6.39,
O=[N+]([O-])c1ccc(Cl)cc1Cl,4.65,
CN(C)C(=O)Nc1ccccc1,-0.0648,
NC(=O)CCCCC(N)=O,7.26,
NC(N)=O,8.47,
O=[N+]([O-])c1c(Cl)cc(Cl)cc1Cl,7.3,
Clc1cc(Cl)cc(Cl)c1,6.75,
CCC=O,8.01,
CCCCC(CC)CN (stereo not given),,inactive
Cc1ccc(S(=O)(=O)Oc2ccc(N=Nc3ccc(-c4ccc(N=Nc5c(O)ccc6cc(S(=O)(=O)O)cc(S(=O)(=O)O)c56)c(C)c4)cc3C)cc2)cc1,3.72,
CCCCCCCC/C=C\CCCCCCCC(=O)OC,2.62,
CCCCCCC(C)OC(=O)COc1nc(F)c(Cl)c(N)c1Cl (stereo not given),-6.84,
CC(C)C=O,0.0575,
CC1=CC(C)(C)Nc2ccccc21,,inactive
